Measurements as given in PubChem BioAssay (EPA / NIEHS).
Inconclusive results are not listed. The source made the active and inactive calls. Rule for the calls, unless noted: active = hit-call score of the fitted dose curve at least 0.9, where 1 is the maximum; inactive = score below 0.9.

What was measured:
[1] = ATG_TAL_CIS: Attagene CIS-FACTORIAL HepG2 Assay for human TAL Basal Promoter (AID 2282966); settings: HepG2 Attagene cis-factorial TAL promoter reporter; actives raise or lower the signal;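 note: background control endpoint measuring basal TAL promoter reporter mRNA not a specific factor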
Summary of the method: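 Transiently transfected HepG2 (cis-regulated reporter units), 24 h treatment, mRNA read by fluorescent CE after RT-PCR; bidirectional fit, DMSO baseline.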

[2] = ATG_TGFb_CIS: Attagene CIS-FACTORIAL HepG2 Assay for human Transforming Growth Factor (TGF) (AID 2282967); settings: HepG2 Attagene CIS TGFb reporter, mRNA transcription; actives raise or lower the signal
Summary of the method: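 HepG2 cells transiently transfected with cis-promoter-driven multiple reporter units measure endogenous TF activity; reporter mRNA quantified at 24 h by RT-PCR, FAM labeling, HpaI digestion and capillary electrophoresis. Bidirectional fit vs DMSO.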

[3] = ATG_VDRE_CIS: Attagene CIS-FACTORIAL HepG2 Assay for human Vitamin D Receptor Element (VDRE) (AID 2282968); settings: HepG2 VDRE cis-reporter transcription, actives raise or lower the signal
Summary of the method: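 Measures endogenous factor activity through cis-element-driven reporter transcripts in transiently transfected HepG2. Cells are treated 24 h; reporter mRNA is quantified by RT-PCR and capillary electrophoresis; fitting is bidirectional.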

[4] = target: Estrogen receptor (Homo sapiens) (UniProt P03372); assay: ATG_ERa_TRANS: Attagene TRANS-FACTORIAL HepG2 Assay for human Estrogen Receptor alpha (ERa) (AID 2282970; active = hit-call score of the fitted dose curve at least 0.9, where 1 is the maximum); settings: HepG2 Attagene TRANS ERa GAL4 reporter, mRNA
Estrogen receptor (Homo sapiens), sequence (P03372 whole entry, looked up, the tested form may be a part): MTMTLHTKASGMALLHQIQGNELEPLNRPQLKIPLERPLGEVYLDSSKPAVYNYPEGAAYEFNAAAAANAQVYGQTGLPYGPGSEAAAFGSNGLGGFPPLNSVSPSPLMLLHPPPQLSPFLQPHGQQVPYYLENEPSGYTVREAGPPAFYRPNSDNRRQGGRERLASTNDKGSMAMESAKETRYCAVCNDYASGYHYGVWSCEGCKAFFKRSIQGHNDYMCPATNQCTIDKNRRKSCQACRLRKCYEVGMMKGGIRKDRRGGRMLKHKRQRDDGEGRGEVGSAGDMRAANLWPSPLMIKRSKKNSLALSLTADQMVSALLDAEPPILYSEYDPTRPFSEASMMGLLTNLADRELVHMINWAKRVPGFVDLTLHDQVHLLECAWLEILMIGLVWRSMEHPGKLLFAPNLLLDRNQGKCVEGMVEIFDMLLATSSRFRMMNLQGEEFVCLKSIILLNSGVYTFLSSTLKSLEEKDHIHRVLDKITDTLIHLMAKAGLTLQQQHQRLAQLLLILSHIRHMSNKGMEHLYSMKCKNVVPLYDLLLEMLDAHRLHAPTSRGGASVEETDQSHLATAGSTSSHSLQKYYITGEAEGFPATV
Summary of the method: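 One of 30 multiplexed endpoints from a HepG2 TRANS system, this one reports ERa-Gal4-driven reporter mRNA. Transcripts were quantified 24 hours post-dosing by fluorescent RT-PCR and capillary electrophoresis, with activity scored as induction over DMSO.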

[5] = target: X-box-binding protein 1 (Homo sapiens) (UniProt P17861); assay: ATG_Xbp1_CIS: Attagene CIS-FACTORIAL HepG2 Assay for human X-box Binding Protein 1 (XBP1) (AID 2282972); settings: HepG2 XBP1 cis-element reporter, Attagene multiplex; actives raise or lower the signal
X-box-binding protein 1 (Homo sapiens), sequence (P17861 whole entry, looked up): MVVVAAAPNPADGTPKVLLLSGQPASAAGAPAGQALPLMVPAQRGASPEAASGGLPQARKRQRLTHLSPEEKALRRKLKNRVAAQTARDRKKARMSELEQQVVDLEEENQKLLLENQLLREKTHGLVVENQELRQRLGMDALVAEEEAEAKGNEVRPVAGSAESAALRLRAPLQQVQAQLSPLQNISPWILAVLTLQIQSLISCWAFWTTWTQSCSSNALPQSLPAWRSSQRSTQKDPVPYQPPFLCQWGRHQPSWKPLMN
Summary of the method: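 Human hepatoma HepG2, cis-element reporter system, 24 h treatment; mRNA quantified by RT-PCR/CE fluorescence; fit relative to DMSO.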

[6] = ATG_M_19_TRANS: Attagene TRANS-FACTORIAL HepG2 Assay for M19 Transcription Factor (Internal Marker) (AID 2282974; active = hit-call score of the fitted dose curve at least 0.9, where 1 is the maximum); settings: HepG2 Attagene TRANS-FACTORIAL M19 internal marker reporter
Summary of the method: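 Gain-of-signal in reporter mRNA, relative to DMSO, was scored from capillary electrophoresis fluorescence. HepG2 cells carried transiently transfected multiple reporter transcription units and were incubated with test chemicals for 24 h.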

[7] = target: Nuclear receptor subfamily 1 group I member 3 (Homo sapiens) (UniProt Q14994); assay: ATG_CAR_TRANS: Attagene TRANS-FACTORIAL HepG2 Assay for human Constitutive Androstane Receptor (CAR) (AID 2282969; active = hit-call score of the fitted dose curve at least 0.9, where 1 is the maximum;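 note: activators raise reporter mRNA above DMSO so AC50 marks induction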); settings: HepG2 Attagene TRANS-FACTORIAL CAR reporter
Nuclear receptor subfamily 1 group I member 3 (Homo sapiens), sequence (Q14994 whole entry, looked up, the tested form may be a part): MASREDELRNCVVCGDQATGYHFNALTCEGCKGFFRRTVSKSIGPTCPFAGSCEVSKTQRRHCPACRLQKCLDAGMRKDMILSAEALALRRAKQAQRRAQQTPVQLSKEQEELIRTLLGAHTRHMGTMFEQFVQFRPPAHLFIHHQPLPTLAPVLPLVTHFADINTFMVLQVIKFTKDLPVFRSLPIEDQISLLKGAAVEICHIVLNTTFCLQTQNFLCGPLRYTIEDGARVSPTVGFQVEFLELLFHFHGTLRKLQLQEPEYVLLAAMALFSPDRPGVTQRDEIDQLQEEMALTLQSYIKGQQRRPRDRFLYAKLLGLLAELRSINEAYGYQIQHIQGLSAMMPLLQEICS
Summary of the method: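 Signal is reporter mRNA induction relative to DMSO, measured 24 h after dosing by RT-PCR with fluorescent primer extension and capillary electrophoresis. Human HepG2 liver cells carried transiently transfected chimeric NR-Gal4/GAL4-UAS reporter constructs.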

[8] = target: Androgen receptor (Homo sapiens) (UniProt P10275); assay: ATG_AR_TRANS: Attagene TRANS-FACTORIAL HepG2 Assay for human Androgen Receptor (AR) (AID 2282973; active = hit-call score of the fitted dose curve at least 0.9, where 1 is the maximum); settings: HepG2 Attagene TRANS-FACTORIAL AR reporter transcription
Androgen receptor (Homo sapiens), sequence (P10275 whole entry, looked up): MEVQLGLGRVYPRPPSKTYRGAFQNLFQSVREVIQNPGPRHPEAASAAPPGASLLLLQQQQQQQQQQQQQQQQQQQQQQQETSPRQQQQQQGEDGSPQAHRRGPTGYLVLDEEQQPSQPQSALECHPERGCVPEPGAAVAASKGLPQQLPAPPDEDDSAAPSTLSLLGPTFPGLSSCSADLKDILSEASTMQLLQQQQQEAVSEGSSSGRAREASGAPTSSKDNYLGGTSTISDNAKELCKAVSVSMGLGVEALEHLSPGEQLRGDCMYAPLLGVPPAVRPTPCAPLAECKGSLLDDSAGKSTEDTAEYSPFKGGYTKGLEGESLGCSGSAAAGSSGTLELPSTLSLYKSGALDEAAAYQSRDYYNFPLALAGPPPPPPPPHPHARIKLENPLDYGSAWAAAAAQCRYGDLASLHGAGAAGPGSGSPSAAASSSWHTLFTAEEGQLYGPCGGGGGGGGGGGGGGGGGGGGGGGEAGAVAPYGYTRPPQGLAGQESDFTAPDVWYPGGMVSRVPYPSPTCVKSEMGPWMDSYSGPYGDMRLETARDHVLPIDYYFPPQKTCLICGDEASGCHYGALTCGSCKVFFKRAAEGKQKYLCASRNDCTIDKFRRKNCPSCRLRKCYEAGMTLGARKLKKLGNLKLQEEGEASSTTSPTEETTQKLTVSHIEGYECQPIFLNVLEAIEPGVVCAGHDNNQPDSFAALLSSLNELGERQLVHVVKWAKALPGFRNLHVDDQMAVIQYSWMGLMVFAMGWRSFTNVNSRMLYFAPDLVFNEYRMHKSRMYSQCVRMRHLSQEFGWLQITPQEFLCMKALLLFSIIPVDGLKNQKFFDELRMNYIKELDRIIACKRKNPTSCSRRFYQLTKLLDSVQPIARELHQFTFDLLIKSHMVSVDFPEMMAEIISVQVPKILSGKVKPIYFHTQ
Protocol: ATG_TRANS is a cell-based, multiplexed-readout assay that uses HepG2, a human liver cell line, with measurements taken at 24 hours after chemical dosing in a 24-well plate.ATG_AR_TRANS is one of 30 assay component(s) measured or calculated from the ATG_TRANS assay. It is designed to make measurements of mRNA induction, a form of inducible reporter, as detected with fluorescence intensity signals by Reverse transcription polymerase chain reaction (RT-PCR) and Capillary electrophoresis technology.Data from the assay component ATG_AR_TRANS was analyzed into 1 assay endpoint. This assay endpoint, ATG_AR_TRANS, was analyzed in the positive analysis fitting direction relative to DMSO as the negative control and baseline of activity. Using a type of inducible reporter, measures of mRNA for gain-of-signal activity can be used to understand the reporter gene at the transcription factor-level as they relate to the gene AR. Furthermore, this assay endpoint can be referred to as a primary readout, because this assay has produced multiple assay endpoints where this one serves a reporter gene function. To generalize the intended target to other relatable targets, this assay endpoint is annotated to the nuclear receptor intended target family, where the subfamily is steroidal.
Human liver HepG2 cells are transiently transfected with multiple reporter transcription units (MRTUs) in 6-well plates using FuGene 6 reagent (Roche; 3 ml FuGene/1 mg DNA). The MRTU constructs are regulated by a cis-regulating element (promoter). […] A major difference between the CIS and TRANS system is that in CIS activities of endogenous TFs are measured, whereas the TRANS assay evaluates changes in activities of exogenous, chimeric NR-Gal4 proteins. […] At the end of 24 hour incubation, total RNA was isolated using TriZol reagent (Invitrogen). The isolated RNA is then reverse-transcribed using oligo(dT) primer and Mo-MLV reverse transcriptase (Invitrogen) with DNAse I (Ambion) treatment for 30 min. The one-tenth of the produced cDNA was amplified by PCR using Taq DNA polymerase (Invitrogen) and two reporter sequence-specific primers. The PCR products were fluorescently labeled by primer extension with 6-arboxyfluorescein (6-FAM) 5'-labeled reporter sequence-specific primer (2 min at 95 C, 20 s at 68 C and 10 min at 72 C) and these products were digested with 5U of HpaI (New England Biolabs) for 2h at 37 C. The fragments were purified using Qiaquick PCR columns (Qiagen), analyzed on an ABI 3130xL genetic analyzer (Applied Biosystems) with peak positions identified by using a set of X-rhodamine (ROX)-labeled MapMarker1000 molecular weight standards (BioVentures). The raw capillary electrophoresis data was processed using Attagraph software (Attagene).

[9] = target: Steroid hormone receptor ERR1 (Homo sapiens) (UniProt P11474); assay: ATG_ERRa_TRANS: Attagene TRANS-FACTORIAL HepG2 Assay for human Estrogen-Related Receptor alpha (ERRa) (AID 2282971; active = hit-call score of the fitted dose curve at least 0.9, where 1 is the maximum); settings: HepG2 Attagene TRANS reporter, ERRa transactivation
Steroid hormone receptor ERR1 (Homo sapiens), sequence (P11474 whole entry, looked up, the tested form may be a part): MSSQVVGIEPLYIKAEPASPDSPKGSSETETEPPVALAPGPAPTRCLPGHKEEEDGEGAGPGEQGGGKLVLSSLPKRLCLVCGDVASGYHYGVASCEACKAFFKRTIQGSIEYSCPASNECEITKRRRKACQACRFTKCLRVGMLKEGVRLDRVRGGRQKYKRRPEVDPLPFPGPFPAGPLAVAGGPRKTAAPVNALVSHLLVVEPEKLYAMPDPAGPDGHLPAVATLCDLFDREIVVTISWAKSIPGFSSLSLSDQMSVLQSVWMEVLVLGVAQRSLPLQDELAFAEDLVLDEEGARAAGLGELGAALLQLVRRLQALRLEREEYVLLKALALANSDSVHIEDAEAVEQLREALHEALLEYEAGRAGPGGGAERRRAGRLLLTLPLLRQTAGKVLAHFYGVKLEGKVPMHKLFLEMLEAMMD
Summary of the method: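 HepG2 cells transiently transfected with multiplexed GAL4-UAS reporter units reading chimeric ERRa-Gal4 activity; 24 h compound exposure. Reporter mRNA measured by RT-PCR, 6-FAM labelling, HpaI digest and capillary electrophoresis; gain of signal fitted versus DMSO baseline.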

| SMILES | outcome [1] | outcome [2] | AC50 [3] | outcome [4] | outcome [5] | outcome [6] | outcome [3] | outcome [7] | outcome [8] | AC50 [4] | outcome [9] | AC50 [5] |
| --- | --- | --- | --- | --- | --- | --- | --- | --- | --- | --- | --- | --- |
| Cc1cnc(C2=NC(C)(C(C)C)C(=O)N2)c(C(=O)O)c1 (centres undefined) | inactive | inactive | 50 µM (active) | inactive | inactive | inactive | – | – | – | – | – | – |
| CC(C)N1C(=O)N(c2ccccc2)CSC1=NC(C)(C)C | inactive | inactive | – | inactive | inactive | inactive | inactive | inactive | inactive | – | – | – |
| COP(=S)(OC)Oc1ccc([N+](=O)[O-])c(C)c1 | inactive | inactive | 34.1 µM (active) | – | – | inactive | – | inactive | – | 17.9 µM (active) | inactive | 50 µM (active) |
| CC(C)(C)C(=O)C(Oc1ccc(Cl)cc1)n1cncn1 (centres undefined) | inactive | inactive | 34.4 µM (active) | – | inactive | inactive | – | inactive | – | 18.5 µM (active) | – | – |
| CC1(C)C(C(=O)OC(C#N)c2cccc(Oc3ccccc3)c2)C1(C)C (centres undefined) | inactive | inactive | 6.46 µM (active) | – | inactive | – | – | inactive | – | 21.3 µM (active) | – | – |
| CCC(C)n1c(=O)[nH]c(C)c(Br)c1=O (centres undefined) | inactive | inactive | – | inactive | inactive | inactive | inactive | inactive | – | – | inactive | – |
| Cc1c(COC(=O)[C@@H]2[C@H](/C=C(\Cl)C(F)(F)F)C2(C)C)cccc1-c1ccccc1 | inactive | inactive | 12.6 µM (active) | – | inactive | inactive | – | inactive | – | 14.9 µM (active) | – | – |
| CC1(C)CCC(=Cc2ccc(Cl)cc2)C1(O)Cn1cncn1 (centres undefined) | inactive | inactive | 8.04 µM (active) | inactive | inactive | inactive | – | inactive | – | – | – | – |
| CC1(C)C(C=C(Cl)Cl)C1C(=O)OC(C#N)c1cccc(Oc2ccccc2)c1 (centres undefined) | inactive | inactive | 4.91 µM (active) | – | inactive | inactive | – | inactive | – | 19.7 µM (active) | – | – |
